# Source: article PMC7862700, “An all-to-all approach to the identification of sequence-specific readers for epigenetic DNA modifications on cytosine”
# Legend:
# Assay in all cases: DAPPL (digital affinity profiling via proximity ligation, sequencing); 10 mM Tris-HCl pH 7.5, 50 mM NaCl, 1 mM DTT, 4% glycerol, room temperature, 30 min; GST-TFs on glutathione beads, 16-mer random dsDNA library, 0.1% formaldehyde crosslink after washing; high values mean tight binding
# Settings in all cases: protein: recombinant; tags: N-terminal GST; dsDNA, one strand shown
# ELK1 = biological target: T1, ELK1 (Homo sapiens, UniProt P19419 1-428)
# T1 sequence: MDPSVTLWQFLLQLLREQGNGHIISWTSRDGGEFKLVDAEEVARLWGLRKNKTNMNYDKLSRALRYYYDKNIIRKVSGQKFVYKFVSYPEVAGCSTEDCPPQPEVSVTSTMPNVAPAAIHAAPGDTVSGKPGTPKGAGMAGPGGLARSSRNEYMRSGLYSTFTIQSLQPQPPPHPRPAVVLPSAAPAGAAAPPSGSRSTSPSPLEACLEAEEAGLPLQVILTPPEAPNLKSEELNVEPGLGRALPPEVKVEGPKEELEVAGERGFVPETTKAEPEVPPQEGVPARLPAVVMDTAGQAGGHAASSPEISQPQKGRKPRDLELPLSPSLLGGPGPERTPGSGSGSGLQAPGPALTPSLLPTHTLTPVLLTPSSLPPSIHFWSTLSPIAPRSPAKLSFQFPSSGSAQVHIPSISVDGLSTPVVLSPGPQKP
# Procedure, shortened: (§1)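 GST fusions of human transcription factors were expressed in yeast and captured with glutathione beads. Once given DNA barcodes and pooled alongside a tag-only sample, they were incubated for 30 min at room temperature with 200 nmole of a random double-stranded 16-mer DNA library in Tris/NaCl/DTT/glycerol buffer, then washed, crosslinked (0.1% formaldehyde), proximity-ligated, PCR-amplified and sequenced on an Illumina NextSeq500. The binding signal of each hexamer is its read frequency for a factor divided by its frequency for the tag-only sample.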
# GABPA = biological target: T2, GABPA (Homo sapiens, UniProt Q06546 1-454)
# T2 sequence: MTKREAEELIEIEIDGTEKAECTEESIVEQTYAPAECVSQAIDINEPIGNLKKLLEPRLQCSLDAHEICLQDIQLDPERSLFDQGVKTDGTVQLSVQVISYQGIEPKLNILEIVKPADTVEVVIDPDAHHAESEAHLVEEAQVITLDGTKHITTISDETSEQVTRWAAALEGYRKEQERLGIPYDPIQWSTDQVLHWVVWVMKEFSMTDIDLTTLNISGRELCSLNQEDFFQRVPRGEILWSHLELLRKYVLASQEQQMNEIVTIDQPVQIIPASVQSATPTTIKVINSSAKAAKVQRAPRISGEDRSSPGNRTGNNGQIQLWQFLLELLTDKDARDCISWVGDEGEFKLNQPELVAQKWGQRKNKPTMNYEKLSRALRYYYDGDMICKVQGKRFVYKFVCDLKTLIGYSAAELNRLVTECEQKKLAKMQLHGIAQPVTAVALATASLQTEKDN
# Procedure, shortened: as §1
# ERG = biological target: T3, ERG (Homo sapiens, UniProt P11308 1-479)
# T3 sequence: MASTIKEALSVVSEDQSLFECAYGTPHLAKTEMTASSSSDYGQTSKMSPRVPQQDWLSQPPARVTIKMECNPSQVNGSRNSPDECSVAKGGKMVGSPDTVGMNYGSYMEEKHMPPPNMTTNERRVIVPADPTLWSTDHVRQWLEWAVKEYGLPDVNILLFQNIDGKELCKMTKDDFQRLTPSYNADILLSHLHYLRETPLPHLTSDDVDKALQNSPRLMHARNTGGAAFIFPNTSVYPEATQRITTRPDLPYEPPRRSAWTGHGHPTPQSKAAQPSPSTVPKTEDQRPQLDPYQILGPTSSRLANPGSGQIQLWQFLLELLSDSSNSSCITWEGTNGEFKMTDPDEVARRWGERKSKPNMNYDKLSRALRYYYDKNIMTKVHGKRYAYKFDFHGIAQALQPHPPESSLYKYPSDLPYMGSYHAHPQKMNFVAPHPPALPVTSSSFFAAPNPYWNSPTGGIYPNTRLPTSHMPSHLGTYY
# Procedure, shortened: as §1
# ELF1 = ELF1 (Homo sapiens, UniProt P32519 1-619)
# Procedure, shortened: as §1
# EHF = biological target: T4, EHF (Homo sapiens, UniProt Q9NZC4 1-300)
# T4 sequence: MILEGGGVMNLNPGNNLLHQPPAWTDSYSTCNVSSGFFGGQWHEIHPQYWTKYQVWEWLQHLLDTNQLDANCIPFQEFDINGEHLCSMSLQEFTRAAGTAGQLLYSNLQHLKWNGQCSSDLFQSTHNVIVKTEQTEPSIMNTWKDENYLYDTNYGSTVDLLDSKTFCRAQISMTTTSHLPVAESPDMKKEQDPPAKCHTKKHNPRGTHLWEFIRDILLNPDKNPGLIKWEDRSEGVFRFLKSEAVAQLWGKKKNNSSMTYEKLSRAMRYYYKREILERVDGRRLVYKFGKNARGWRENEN
# Procedure, shortened: as §1
# ELK3 = biological target: T5, ELK3 (Homo sapiens, UniProt P41970 1-407)
# T5 sequence: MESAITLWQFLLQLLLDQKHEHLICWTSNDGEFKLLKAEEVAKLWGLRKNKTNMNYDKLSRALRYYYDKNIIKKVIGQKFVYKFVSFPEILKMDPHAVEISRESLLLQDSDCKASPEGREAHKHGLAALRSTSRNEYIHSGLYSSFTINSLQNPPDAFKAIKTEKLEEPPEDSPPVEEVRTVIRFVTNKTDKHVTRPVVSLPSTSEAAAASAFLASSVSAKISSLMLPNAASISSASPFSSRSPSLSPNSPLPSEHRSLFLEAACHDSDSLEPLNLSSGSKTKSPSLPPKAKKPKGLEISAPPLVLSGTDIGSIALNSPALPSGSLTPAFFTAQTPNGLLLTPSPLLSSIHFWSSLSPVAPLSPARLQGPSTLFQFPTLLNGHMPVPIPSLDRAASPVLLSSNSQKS
# Procedure, shortened: as §1
# FEV = biological target: T6, FEV (Homo sapiens, UniProt Q99581 1-238)
# T6 sequence: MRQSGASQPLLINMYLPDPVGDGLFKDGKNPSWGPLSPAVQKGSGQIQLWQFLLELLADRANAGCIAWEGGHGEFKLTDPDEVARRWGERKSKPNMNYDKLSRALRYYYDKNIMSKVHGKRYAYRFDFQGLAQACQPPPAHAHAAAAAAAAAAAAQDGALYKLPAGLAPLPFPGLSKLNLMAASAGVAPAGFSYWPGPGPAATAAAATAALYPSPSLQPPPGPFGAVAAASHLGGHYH
# Procedure, shortened: as §1
# ETV5 = ETV5 (Homo sapiens, UniProt P41161 1-510)
# Procedure, shortened: as §1
# ELF4 = ELF4 (Homo sapiens, UniProt Q99607 1-663)
# Procedure, shortened: as §1
# ELK4 = biological target: T7, ELK4 (Homo sapiens, UniProt P28324-2 1-405)
# T7 sequence: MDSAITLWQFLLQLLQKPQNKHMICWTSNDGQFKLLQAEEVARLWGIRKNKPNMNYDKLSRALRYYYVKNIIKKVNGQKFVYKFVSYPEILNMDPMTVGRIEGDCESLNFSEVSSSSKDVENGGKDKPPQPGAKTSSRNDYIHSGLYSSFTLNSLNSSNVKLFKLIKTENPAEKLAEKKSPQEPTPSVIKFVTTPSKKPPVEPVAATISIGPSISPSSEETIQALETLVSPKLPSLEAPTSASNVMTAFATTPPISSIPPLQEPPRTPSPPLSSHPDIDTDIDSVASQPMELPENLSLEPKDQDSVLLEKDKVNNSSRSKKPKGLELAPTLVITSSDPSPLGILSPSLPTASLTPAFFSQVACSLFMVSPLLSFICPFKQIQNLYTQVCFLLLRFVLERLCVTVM
# Procedure, shortened: as §1
# ELF3 = biological target: T8, ELF3 (Homo sapiens, UniProt P78545 1-371)
# T8 sequence: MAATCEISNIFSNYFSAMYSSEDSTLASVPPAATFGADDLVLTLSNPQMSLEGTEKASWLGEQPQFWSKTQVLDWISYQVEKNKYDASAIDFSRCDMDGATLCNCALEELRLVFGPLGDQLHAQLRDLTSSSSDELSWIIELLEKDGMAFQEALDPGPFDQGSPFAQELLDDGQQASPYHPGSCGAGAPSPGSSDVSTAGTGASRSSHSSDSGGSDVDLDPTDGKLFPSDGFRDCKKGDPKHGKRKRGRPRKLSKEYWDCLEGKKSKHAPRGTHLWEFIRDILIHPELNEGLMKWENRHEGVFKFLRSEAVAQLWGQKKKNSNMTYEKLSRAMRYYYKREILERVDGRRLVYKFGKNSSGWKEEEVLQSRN
# Procedure, shortened: as §1
# ETV1 = ETV1 (Homo sapiens, UniProt P50549 1-477)
# Procedure, shortened: as §1
# ERF = biological target: T9, ERF (Homo sapiens, UniProt P50548 1-548)
# T9 sequence: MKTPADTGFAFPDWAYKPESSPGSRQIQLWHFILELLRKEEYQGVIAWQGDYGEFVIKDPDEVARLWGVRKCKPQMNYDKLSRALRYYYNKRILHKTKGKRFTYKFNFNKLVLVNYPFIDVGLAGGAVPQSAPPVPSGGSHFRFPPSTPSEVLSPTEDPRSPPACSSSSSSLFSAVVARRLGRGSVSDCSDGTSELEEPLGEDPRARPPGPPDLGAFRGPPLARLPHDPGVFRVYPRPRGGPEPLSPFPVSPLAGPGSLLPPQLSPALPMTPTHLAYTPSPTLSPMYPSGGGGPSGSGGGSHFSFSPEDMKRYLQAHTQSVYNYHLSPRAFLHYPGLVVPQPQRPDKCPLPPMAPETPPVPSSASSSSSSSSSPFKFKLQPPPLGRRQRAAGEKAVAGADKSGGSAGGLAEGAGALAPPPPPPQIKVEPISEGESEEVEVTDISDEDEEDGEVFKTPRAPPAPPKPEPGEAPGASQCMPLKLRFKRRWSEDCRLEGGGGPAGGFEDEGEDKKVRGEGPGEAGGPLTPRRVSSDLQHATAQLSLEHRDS
# Procedure, shortened: as §1
# ETV3L = biological target: T10, ETV3L (Homo sapiens, UniProt Q6ZN32 1-361)
# T10 sequence: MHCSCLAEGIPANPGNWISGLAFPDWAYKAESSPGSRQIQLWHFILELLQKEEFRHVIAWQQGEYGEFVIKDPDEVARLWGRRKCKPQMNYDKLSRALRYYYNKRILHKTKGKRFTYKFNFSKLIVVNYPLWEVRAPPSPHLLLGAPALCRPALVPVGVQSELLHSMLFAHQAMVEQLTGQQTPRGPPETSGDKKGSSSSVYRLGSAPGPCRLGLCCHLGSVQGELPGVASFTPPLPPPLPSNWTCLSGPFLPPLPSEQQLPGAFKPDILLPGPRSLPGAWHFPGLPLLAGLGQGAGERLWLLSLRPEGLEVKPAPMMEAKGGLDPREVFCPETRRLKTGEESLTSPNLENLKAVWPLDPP
# Procedure, shortened: as §1
# ETS2 = biological target: T11, ETS2 (Homo sapiens, UniProt P15036 1-469)
# T11 sequence: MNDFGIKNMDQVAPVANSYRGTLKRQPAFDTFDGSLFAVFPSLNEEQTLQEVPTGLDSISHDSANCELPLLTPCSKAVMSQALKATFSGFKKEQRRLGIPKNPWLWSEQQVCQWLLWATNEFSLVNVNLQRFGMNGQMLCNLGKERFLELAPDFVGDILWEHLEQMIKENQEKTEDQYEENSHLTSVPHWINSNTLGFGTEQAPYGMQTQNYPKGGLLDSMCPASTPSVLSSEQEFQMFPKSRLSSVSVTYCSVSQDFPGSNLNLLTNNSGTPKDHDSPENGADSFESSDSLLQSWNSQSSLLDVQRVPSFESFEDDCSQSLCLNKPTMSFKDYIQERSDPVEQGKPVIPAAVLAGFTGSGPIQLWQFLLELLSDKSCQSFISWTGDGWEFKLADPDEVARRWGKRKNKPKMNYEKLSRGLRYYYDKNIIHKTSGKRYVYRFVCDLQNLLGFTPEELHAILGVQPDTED
# Procedure, shortened: as §1
# ETV7 = biological target: T12, ETV7 (Homo sapiens, UniProt Q9Y603 1-341)
# T12 sequence: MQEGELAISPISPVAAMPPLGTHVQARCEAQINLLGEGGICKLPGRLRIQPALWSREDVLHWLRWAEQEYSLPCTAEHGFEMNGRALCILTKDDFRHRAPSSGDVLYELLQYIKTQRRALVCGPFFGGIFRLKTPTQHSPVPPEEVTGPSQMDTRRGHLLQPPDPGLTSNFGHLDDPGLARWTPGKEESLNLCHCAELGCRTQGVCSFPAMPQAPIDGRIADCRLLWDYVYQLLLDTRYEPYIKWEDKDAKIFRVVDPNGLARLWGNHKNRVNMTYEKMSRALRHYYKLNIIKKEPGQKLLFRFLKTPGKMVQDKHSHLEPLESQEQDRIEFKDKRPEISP
# Procedure, shortened: as §1
# ETV3 = biological target: T13, ETV3 (Homo sapiens, UniProt P41162-2 1-143)
# T13 sequence: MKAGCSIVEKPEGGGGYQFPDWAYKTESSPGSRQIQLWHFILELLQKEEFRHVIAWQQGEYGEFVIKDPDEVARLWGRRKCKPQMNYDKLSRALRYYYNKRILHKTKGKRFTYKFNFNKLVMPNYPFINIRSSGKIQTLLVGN
# Procedure, shortened: as §1
# ETV6 = ETV6 (Homo sapiens, UniProt P41212 1-452)
# Procedure, shortened: as §1
# ELF4, sequence (Q99607 whole entry): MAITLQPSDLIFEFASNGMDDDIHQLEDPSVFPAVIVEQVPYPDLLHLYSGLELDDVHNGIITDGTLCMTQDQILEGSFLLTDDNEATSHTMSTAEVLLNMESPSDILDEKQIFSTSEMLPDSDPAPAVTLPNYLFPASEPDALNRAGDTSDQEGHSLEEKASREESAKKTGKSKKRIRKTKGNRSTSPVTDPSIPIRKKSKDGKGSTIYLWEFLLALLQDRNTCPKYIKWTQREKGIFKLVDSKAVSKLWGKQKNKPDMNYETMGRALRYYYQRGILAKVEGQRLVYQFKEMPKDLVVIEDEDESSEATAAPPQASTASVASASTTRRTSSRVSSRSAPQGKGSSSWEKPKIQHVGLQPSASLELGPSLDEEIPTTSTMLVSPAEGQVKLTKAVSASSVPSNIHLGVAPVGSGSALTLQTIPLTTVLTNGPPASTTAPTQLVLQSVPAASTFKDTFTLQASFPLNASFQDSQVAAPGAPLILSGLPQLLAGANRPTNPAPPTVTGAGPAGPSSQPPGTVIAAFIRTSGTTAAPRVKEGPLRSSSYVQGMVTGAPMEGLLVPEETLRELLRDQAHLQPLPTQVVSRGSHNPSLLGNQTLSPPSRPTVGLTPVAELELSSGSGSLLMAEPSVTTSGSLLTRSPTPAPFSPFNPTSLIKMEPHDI
# ETV1, sequence (P50549 whole entry): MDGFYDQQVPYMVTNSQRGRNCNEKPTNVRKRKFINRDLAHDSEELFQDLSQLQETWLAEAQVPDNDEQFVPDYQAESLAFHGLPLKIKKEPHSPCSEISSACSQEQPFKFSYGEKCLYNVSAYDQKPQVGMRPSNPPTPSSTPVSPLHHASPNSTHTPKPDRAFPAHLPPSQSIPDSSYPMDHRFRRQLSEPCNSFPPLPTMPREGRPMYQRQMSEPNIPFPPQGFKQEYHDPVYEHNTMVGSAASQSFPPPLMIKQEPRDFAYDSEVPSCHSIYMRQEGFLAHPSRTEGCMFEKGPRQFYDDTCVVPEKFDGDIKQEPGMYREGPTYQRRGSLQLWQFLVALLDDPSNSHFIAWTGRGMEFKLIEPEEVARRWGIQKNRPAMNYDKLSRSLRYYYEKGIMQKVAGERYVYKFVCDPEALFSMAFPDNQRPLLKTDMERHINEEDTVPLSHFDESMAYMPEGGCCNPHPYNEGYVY
# ETV5, sequence (P41161 whole entry): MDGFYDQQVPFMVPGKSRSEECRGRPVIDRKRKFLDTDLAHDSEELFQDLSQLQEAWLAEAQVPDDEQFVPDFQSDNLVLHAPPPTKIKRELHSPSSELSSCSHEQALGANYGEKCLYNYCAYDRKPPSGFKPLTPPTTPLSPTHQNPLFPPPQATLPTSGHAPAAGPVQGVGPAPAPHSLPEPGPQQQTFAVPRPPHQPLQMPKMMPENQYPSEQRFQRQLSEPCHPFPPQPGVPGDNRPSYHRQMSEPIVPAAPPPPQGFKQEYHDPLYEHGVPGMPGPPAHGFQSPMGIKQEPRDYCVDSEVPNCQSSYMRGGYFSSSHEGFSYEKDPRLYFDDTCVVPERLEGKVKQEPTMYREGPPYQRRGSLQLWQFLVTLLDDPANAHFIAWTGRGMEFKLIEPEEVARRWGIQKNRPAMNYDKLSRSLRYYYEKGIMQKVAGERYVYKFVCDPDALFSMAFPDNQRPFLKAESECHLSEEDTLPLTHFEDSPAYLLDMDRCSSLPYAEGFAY
# ETV6, sequence (P41212 whole entry): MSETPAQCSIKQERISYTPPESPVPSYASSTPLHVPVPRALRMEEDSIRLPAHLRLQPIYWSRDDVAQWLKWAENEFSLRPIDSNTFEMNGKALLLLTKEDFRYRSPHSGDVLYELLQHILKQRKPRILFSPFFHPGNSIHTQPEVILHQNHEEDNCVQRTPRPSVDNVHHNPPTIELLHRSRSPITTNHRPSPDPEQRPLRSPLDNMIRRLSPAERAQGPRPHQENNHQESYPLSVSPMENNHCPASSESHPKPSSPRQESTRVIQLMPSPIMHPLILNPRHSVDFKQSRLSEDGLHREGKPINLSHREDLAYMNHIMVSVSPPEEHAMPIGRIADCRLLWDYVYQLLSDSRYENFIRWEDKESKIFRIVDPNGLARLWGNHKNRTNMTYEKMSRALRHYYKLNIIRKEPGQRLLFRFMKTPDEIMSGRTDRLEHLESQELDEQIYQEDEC
# ELF1, sequence (P32519 whole entry): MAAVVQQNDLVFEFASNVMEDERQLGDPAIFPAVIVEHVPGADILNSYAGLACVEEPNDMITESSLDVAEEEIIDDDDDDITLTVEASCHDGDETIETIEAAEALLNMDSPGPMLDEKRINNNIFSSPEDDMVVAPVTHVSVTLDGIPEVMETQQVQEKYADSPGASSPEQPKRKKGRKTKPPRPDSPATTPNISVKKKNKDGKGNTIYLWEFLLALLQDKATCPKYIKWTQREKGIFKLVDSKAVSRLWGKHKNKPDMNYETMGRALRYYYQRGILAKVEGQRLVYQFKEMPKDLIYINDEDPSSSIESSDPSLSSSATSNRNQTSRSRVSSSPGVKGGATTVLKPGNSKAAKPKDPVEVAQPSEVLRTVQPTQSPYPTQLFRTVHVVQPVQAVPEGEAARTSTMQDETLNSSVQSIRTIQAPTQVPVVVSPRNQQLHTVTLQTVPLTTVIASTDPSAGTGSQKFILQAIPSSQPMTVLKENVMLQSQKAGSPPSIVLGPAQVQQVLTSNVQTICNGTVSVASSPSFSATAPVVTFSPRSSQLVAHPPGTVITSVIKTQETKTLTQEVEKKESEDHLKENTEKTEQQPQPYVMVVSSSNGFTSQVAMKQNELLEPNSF
sequence,measurement,setting,value
TCACCG,binding signal,ELK1,"1.16 fold enrichment (6-mer frequency, TF over GST control)"
same,binding signal,GABPA,"1.2 fold enrichment (6-mer frequency, TF over GST control)"
same,binding signal,ERG,"1.14 fold enrichment (6-mer frequency, TF over GST control)"
same,binding signal,ELF1,"1.11 fold enrichment (6-mer frequency, TF over GST control)"
same,binding signal,EHF,"1.05 fold enrichment (6-mer frequency, TF over GST control)"
same,binding signal,ELK3,"1.13 fold enrichment (6-mer frequency, TF over GST control)"
same,binding signal,FEV,"1.18 fold enrichment (6-mer frequency, TF over GST control)"
same,binding signal,ETV5,"1.13 fold enrichment (6-mer frequency, TF over GST control)"
same,binding signal,ELF4,"1.21 fold enrichment (6-mer frequency, TF over GST control)"
same,binding signal,ELK4,"1.04 fold enrichment (6-mer frequency, TF over GST control)"
same,binding signal,ELF3,"1.07 fold enrichment (6-mer frequency, TF over GST control)"
same,binding signal,ETV1,"1.15 fold enrichment (6-mer frequency, TF over GST control)"
same,binding signal,ERF,"1.05 fold enrichment (6-mer frequency, TF over GST control)"
same,binding signal,ETV3L,"1.09 fold enrichment (6-mer frequency, TF over GST control)"
same,binding signal,ETS2,"1.15 fold enrichment (6-mer frequency, TF over GST control)"
same,binding signal,ETV7,"1.02 fold enrichment (6-mer frequency, TF over GST control)"
same,binding signal,ETV3,"1.05 fold enrichment (6-mer frequency, TF over GST control)"
same,binding signal,ETV6,"1.03 fold enrichment (6-mer frequency, TF over GST control)"
